# Measured values from the supplement of paper PMC6555819.
# Test system: VDR:RXRa (NR concentration 270 nM, RXRa partner concentration 90 nM)
# Experiment: PBM binding z-score (relative to random genomic background probes); higher = stronger binding; sequences stand for … in GC…GCGATTGACAGCGTAGAATGAAGG
# Protocol: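 Protein-binding microarray (Agilent 4x180K custom design, double-stranded 60-nt probes: 5' GC cap, 34-nt variable region, 24-nt constant primer region; full probe sequence given). Purified or IVT nuclear receptor:RXRα heterodimers (3:1 NR:RXRα, mostly 270:90 nM) or homodimers were incubated for 1 h in PBS with 2% milk and no ligand, then detected with Alexa488 antibodies. Fluorescence from o1-orientation probes (~5 replicates averaged) was converted to z-scores against 500 random hg19 background probes. Variable regions are seed direct-repeat (DR0–DR5) sites, all their single-nucleotide variants and half-site ablations.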
row,Sequence,PBM binding z-score
1,TCAGACAGGTGAAGGTAACTCACGTACGCAGTCG,0.473
2,CAAACTAGATCAAGAGGTCAAAGTCCGCTTCCCG,4.68
3,ATACCAAGGTGATCGCGAGGTCGTTGATACTAAC,3.37
4,TCCGCTAGGTCAACGATGGTCAGCTAATCTGCTA,1.45
5,TCTGCTAGGTCAACGAAGGTCAGCTAATCTGCTA,4.97
6,GCTGCTACGTCAGGTTGGTCAGCTAACGGGTACG,-0.773
7,CCTCGGAGAACAACAGGAGGTCAGAGCTGCCAGA,1.47
8,GCTTACGGGTCAAAGGCTATAGCATGAATAGAAT,3.47
9,GATACCGGGTCAAGGCCAGAGTACGCGTATTGAT,3.11
10,CCTGCTAGGTCATAGTCAGCTAATCTACAGTATG,1.28
11,TGTCAAAGTTCAAGGGTAACGTAAGTATCCACAC,4.26
12,ATATGTAGGTTATCGGGTCGTTCAGTTTGCGCAT,3.89
13,TCACATAGGTAAAGGTGAAAGTCGAACGATATGA,1.32
14,ATTACAGGGTCACTAGGCCAGAGTAGGTACGAAT,4.19
15,CCTACTGGGCAAAGGTCATTGATCAGTCAAAGCA,4.36
16,CTACCAATGTGAACAAGGTCGTTGATTACTATTC,3.77
17,ATCTCTCGGTAAGACTCAGTTCAGTGAAGAACGC,0.848
18,AATACAGTGTCACTAGGCCAGAGTAGGTACGAAT,-0.0369
19,GCTATTGGTTGAAAGGGCAACCGAATGATTCTCG,0.563
20,CCGACTGGGGCGAGGTTACCATAACGCACAGCCA,0.364

row,Sequence,PBM binding z-score
1,CCGACTAGGGCAGAAAGGTTACCATACCATCCGG,1.13
2,GGAACAAGGGCATTCGAGTTGATAGCATGGCGAT,3.12
3,CAAACTAGGTCACCCGAAGGTCAAAGTCCGCATG,5.75
4,ACTAGCAGGCCAAGTTTTGGTCACTCAAACAAAG,-0.348
5,TCGAGTAGGTAAGGGGCATTCAGAATGGCGTCGA,0.0857
6,ACTAGCAGGCCAAGTTTGGGTCATTCAAACAAAG,1.07
7,ATCTCTAGGTAAAAGTTCAGTGCATCCCGAGGAT,1.69
8,ACTATTAGTTGACTGAGGGCAACCGATACGACGC,2.41
9,CCTATTAGTTGACCATAAGGGCAACCTAAGCTCG,0.839
10,ATCTCTAGTTAAAAGTTCAGTGAATCCCGAGGAT,1.29
11,CTCGAAAGGTCGTGCTCAGGTGCGTATACCAAAC,3.57
12,TCTGCTAGGTCAGTTGGTCAGCTTACGAGCTGCC,0.0848
13,CCTTCCGGGTCACTCCAGGTTATAGCATCGGAGT,4.21
14,CCTACTGGGCCACGAAATGTCATTGATTCAGTGA,-0.452
15,TCAATTAGTTGAAGGGCAACCGACGAGTCCGTTT,0.667
16,ACAAGTTGGTCAGCTGAGGTCACACACAATTCGG,4.66
17,CGTACAGGGTCAGCTAGGCCAGAGTAGGGACGGC,3.78
18,AGAACGAGGGCACGCTGAGTTGATAGGAGAGTAG,2.04
19,TCAGATAGGTAAATGCTAGGTGAAAGTCCGATCT,0.407
20,ATCTCTAGGTAACTAAGTTCAGTGAATGCCGAAC,4.26
